In PubChem BioAssay (NCI):
The panel holds about 79,000 compounds, 15% with a hit somewhere; the sample as a whole holds those more often. Activity calls are given as the source filed them. Rule as the data show it: active = growth inhibition above about 70%; inactive = the rest.

Legend:
[1] = NCI Yeast Anticancer Drug Screen. Data for the rad52 strain (AID 147);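 also: 0% = growth of vehicle-treated control cultures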; conditions: S. cerevisiae rad52 mutant growth inhibition, active compounds read high
In short: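 Screen used a yeast mutant impaired in DNA repair. After compound exposure, growth was measured. Values reflect inhibition compared with vehicle-treated cells.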

[2] = NCI Yeast Anticancer Drug Screen. Data for the wt1 strain (AID 149);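 also: 0% = growth of vehicle-treated wt1 cultures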; conditions: S. cerevisiae wt1 strain (SPY 50644) growth inhibition, active compounds read high
In short: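 Readout: yeast growth inhibition, normalised to vehicle controls, in the wt1 strain exposed to test compounds.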

[3] = NCI Yeast Anticancer Drug Screen. Data for the rad50EPP+ strain (AID 151);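 also: 0% = growth of vehicle-treated control cultures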; conditions: S. cerevisiae rad50 mutant strain, active compounds read high
In short: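 Exposing the rad50EPP+ strain to each compound, growth was compared with vehicle-only cultures to give inhibition.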

[4] = NCI Yeast Anticancer Drug Screen. Data for the mgt1 strain (AID 153); conditions: S. cerevisiae mgt1 mutant growth inhibition, active compounds read high
In short: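 Genetically defined yeast (mgt1) treated with compound; inhibition of growth expressed against vehicle-treated controls.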

[5] = NCI Yeast Anticancer Drug Screen. Data for the rad50 strain (AID 155);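 also: 0% = growth of vehicle-only cultures of the same strain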; conditions: S. cerevisiae rad50 strain growth inhibition, active compounds read high
In short: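 Compounds were tested on a yeast strain with an engineered DNA damage repair alteration; the reported value is growth inhibition normalised to vehicle treatment.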

[6] = NCI Yeast Anticancer Drug Screen. Data for the mec2-1 strain (AID 157); conditions: S. cerevisiae mec2-1 strain, active compounds read high
In short: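 Readout is yeast growth inhibition, normalised to vehicle-treated controls, in the mec2-1 strain exposed to compound.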

[7] = NCI Yeast Anticancer Drug Screen. Data for the rad14 strain (AID 159);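 also: 0% = growth of vehicle-treated control cultures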; conditions: S. cerevisiae rad14 strain growth inhibition, active compounds read high
In short: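 Compound-treated yeast with a defined DNA-repair lesion; growth inhibition normalised to vehicle-treated cultures.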

[8] = NCI Yeast Anticancer Drug Screen. Data for the sgs1 mgt1 strain (AID 161);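 also: 0% = growth of cultures given vehicle only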; conditions: S. cerevisiae sgs1 mgt1 strain, active compounds read high
In short: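 Growth of a repair-deficient yeast mutant was monitored after compound treatment and expressed as inhibition relative to vehicle-treated cultures.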

[9] = NCI Yeast Anticancer Drug Screen. Data for the cln2 rad14 strain (AID 165);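 also: 0% = growth equal to vehicle treated cultures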; conditions: S. cerevisiae cln2 rad14 strain, active compounds read high
In short: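 Relative to vehicle controls, growth inhibition of compound-treated cln2 rad14 yeast was recorded.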

[10] = NCI Yeast Anticancer Drug Screen. Data for the bub3 strain (AID 167); conditions: S. cerevisiae bub3 mutant strain, active compounds read high
In short: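 Growth of a checkpoint-deficient yeast mutant is measured after compound exposure. Values represent inhibition relative to vehicle.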

[11] = NCI Yeast Anticancer Drug Screen. Data for the wt2 strain (AID 169);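 also: 0% = growth of vehicle-treated yeast cultures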; conditions: S. cerevisiae wt2 strain growth inhibition, active compounds read high
In short: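 Values express reduction in yeast growth under compound treatment, referenced to vehicle-treated cells.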

[12] = NCI Yeast Anticancer Drug Screen. Data for the mlh1 strain (AID 171);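 also: 0% = growth of vehicle-treated control cultures of the same strain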; conditions: S. cerevisiae mlh1 strain growth inhibition, active compounds read high
In short: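 Steps: expose the defined-mutant yeast strain to compound; expose a parallel culture to vehicle; measure growth; express compound effect as inhibition relative to the vehicle culture.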

[13] = NCI Yeast Anticancer Drug Screen. Data for the sgs1 strain (AID 173);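 also: 0% = growth of vehicle-only control cultures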; conditions: S. cerevisiae sgs1 mutant, active compounds read high
In short: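 Treat defined-mutant yeast with compound; measure growth; calculate inhibition relative to vehicle-treated cells.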

[14] = NCI Yeast Anticancer Drug Screen. Data for the mlh1 rad18 strain (AID 175); conditions: S. cerevisiae mlh1 rad18 strain growth inhibition, active compounds read high
In short: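 Test agents were incubated with a yeast strain of defined genotype (DNA damage repair defect). Inhibition of growth was derived by comparison with vehicle-exposed cultures.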

[15] = NCI Yeast Anticancer Drug Screen. Data for the rad18 strain (AID 177); conditions: S. cerevisiae rad18 mutant growth inhibition, active compounds read high
In short: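 A genetically defined yeast mutant impaired in DNA damage repair was treated with test compounds, then its growth was measured against cultures receiving vehicle alone.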

[16] = NCI Yeast Anticancer Drug Screen. Data for the CLN2oe strain (AID 163);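 also: 0% = growth of vehicle-only control cultures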; conditions: S. cerevisiae CLN2oe strain, active compounds read high
In short: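 Values reflect how much compound exposure reduced yeast growth, referenced to vehicle-exposed cells. Assay organism is a strain with a defined genetic change affecting cell-cycle control.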

[17] = at 5.0 µM (retest, dose inferred, filed as 0.5)
[18] = at 50.0 µM (retest, dose inferred, filed as 5.0)

Measured: growth inhibition

S=C(NCc1ccccn1)N/N=C/c1ccccn1
inactive: [3]; at 1.2 µM 34% | [3]; at 3.7 µM 63% | [5]; [17] 40% | [6]; [17] 33% | [8]; [17] 69% | [9]; [17] -1% | [10]; [17] -10% | [14]; [17] 5%
active: [1]; at 1.2 µM 98% | [1]; at 3.7 µM 99% | [1]; at 11.0 µM 99% | [1]; at 33.0 µM 99% | [1]; at 100.0 µM 98% | [2]; at 1.2 µM 98% | [2]; at 3.7 µM 98% | [2]; at 11.0 µM 99% | [2]; at 33.0 µM 99% | [2]; at 100.0 µM 99% | [3]; at 11.0 µM 87% | [3]; at 33.0 µM 93% | [3]; at 100.0 µM 96% | [4]; at 1.2 µM 97% | [4]; at 3.7 µM 98% | [4]; at 11.0 µM 99% | [4]; at 33.0 µM 99% | [4]; at 100.0 µM 99% | [5]; at 1.2 µM 97% | [5]; at 3.7 µM 98% | [5]; at 11.0 µM 98% | [5]; at 33.0 µM 98% | [5]; [18] 99% | [5]; at 50.0 µM 75.5% | [5]; at 100.0 µM 98% | [6]; at 1.2 µM 97% | [6]; at 3.7 µM 98% | [6]; at 11.0 µM 99% | [6]; at 33.0 µM 99% | [6]; [18] 99% | [6]; at 50.0 µM 84.2% | [6]; at 100.0 µM 99% | [7]; at 1.2 µM 98% | [7]; at 3.7 µM 99% | [7]; at 11.0 µM 99% | [7]; at 33.0 µM 99% | [7]; at 100.0 µM 99% | [8]; [18] 99% | [8]; at 50.0 µM 90.1% | [9]; [18] 99% | [9]; at 50.0 µM 89.7% | [10]; at 1.2 µM 94% | [10]; at 3.7 µM 98% | [10]; at 11.0 µM 99% | [10]; at 33.0 µM 99% | [10]; [18] 99% | [10]; at 50.0 µM 90.1% | [10]; at 100.0 µM 98% | [11]; at 1.2 µM 97% | [11]; at 3.7 µM 98% | [11]; at 11.0 µM 98% | [11]; at 33.0 µM 99% | [11]; at 100.0 µM 99% | [12]; at 1.2 µM 96% | [12]; at 3.7 µM 98% | [12]; at 11.0 µM 98% | [12]; at 33.0 µM 97% | [12]; at 100.0 µM 98% | [13]; at 1.2 µM 99% | [13]; at 3.7 µM 98% | [13]; at 11.0 µM 98% | [13]; at 33.0 µM 99% | [13]; at 100.0 µM 99% | [14]; [18] 99% | [14]; at 50.0 µM 90.7% | [15]; at 1.2 µM 98% | [15]; at 3.7 µM 98% | [15]; at 11.0 µM 98% | [15]; at 33.0 µM 98% | [15]; at 100.0 µM 99%

O=C1C(/C=C/c2ccc(Cl)cc2)=NNC2N1N=C1NC(=O)C3(NN12)c1ccccc1-c1ccccc13 (stereo unspecified)
active: [5]; at 50.0 µM 83.3% | [6]; at 50.0 µM 76.2% | [8]; at 50.0 µM 73.5% | [10]; at 50.0 µM 87.2% | [14]; at 50.0 µM 87.7%
inactive: [1]; at 1.2 µM -2% | [1]; at 3.7 µM -2% | [1]; at 11.0 µM -1% | [1]; at 33.0 µM -3% | [1]; at 100.0 µM 10% | [2]; at 1.2 µM 1% | [2]; at 3.7 µM 2% | [2]; at 11.0 µM 1% | [2]; at 33.0 µM 2% | [2]; at 100.0 µM 6% | [3]; at 1.2 µM -1% | [3]; at 3.7 µM -3% | [3]; at 11.0 µM 1% | [3]; at 33.0 µM 0% | [3]; at 100.0 µM 10% | [4]; at 1.2 µM -2% | [4]; at 3.7 µM -2% | [4]; at 11.0 µM -2% | [4]; at 33.0 µM -13% | [4]; at 100.0 µM 4% | [5]; at 1.2 µM -7% | [5]; at 3.7 µM -15% | [5]; [17] -10% | [5]; at 11.0 µM -21% | [5]; at 33.0 µM -1% | [5]; [18] 22% | [5]; at 100.0 µM 12% | [6]; at 1.2 µM 0% | [6]; at 3.7 µM 1% | [6]; [17] -10% | [6]; at 11.0 µM 0% | [6]; at 33.0 µM 5% | [6]; [18] 25% | [6]; at 100.0 µM 9% | [7]; at 1.2 µM -1% | [7]; at 3.7 µM -2% | [7]; at 11.0 µM -1% | [7]; at 33.0 µM 0% | [7]; at 100.0 µM 5% | [8]; [17] -4% | [8]; [18] 22% | [16]; at 1.2 µM -3% | [16]; at 3.7 µM -3% | [16]; at 11.0 µM 1% | [16]; at 33.0 µM 9% | [16]; at 100.0 µM 14% | [9]; [17] 18% | [9]; [18] 32% | [9]; at 50.0 µM 62.9% | [10]; at 1.2 µM -2% | [10]; at 3.7 µM 1% | [10]; [17] -19% | [10]; at 11.0 µM 0% | [10]; at 33.0 µM -2% | [10]; [18] -12% | [10]; at 100.0 µM 1% | [12]; at 1.2 µM 0% | [12]; at 3.7 µM 0% | [12]; at 11.0 µM 1% | [12]; at 33.0 µM 2% | [12]; at 100.0 µM 4% | [13]; at 1.2 µM -1% | [13]; at 3.7 µM 0% | [13]; at 11.0 µM -1% | [13]; at 33.0 µM 1% | [13]; at 100.0 µM 3% | [14]; [17] -34% | [14]; [18] 62% | [15]; at 1.2 µM -3% | [15]; at 3.7 µM -1% | [15]; at 11.0 µM -1% | [15]; at 33.0 µM 0% | [15]; at 100.0 µM 17%

Cc1ccc(NC(Nc2ccc(C)cc2C)=C(C(Cl)=C(Cl)Cl)[N+](=O)[O-])c(C)c1
inactive: [1]; at 1.2 µM 4% | [1]; at 3.7 µM 10% | [2]; at 1.2 µM 2% | [2]; at 3.7 µM 3% | [2]; at 11.0 µM 34% | [3]; at 1.2 µM 8% | [3]; at 3.7 µM 10% | [3]; at 11.0 µM 19% | [3]; at 33.0 µM 38% | [4]; at 1.2 µM 0% | [4]; at 3.7 µM 4% | [4]; at 11.0 µM 21% | [5]; at 1.2 µM 1% | [5]; at 3.7 µM 4% | [6]; at 1.2 µM 0% | [6]; at 3.7 µM 5%
active: [1]; at 11.0 µM 78% | [1]; at 33.0 µM 99% | [1]; at 100.0 µM 94% | [2]; at 33.0 µM 99% | [2]; at 100.0 µM 96% | [3]; at 100.0 µM 71% | [4]; at 33.0 µM 99% | [4]; at 100.0 µM 95% | [5]; [17] 90% | [5]; at 11.0 µM 72% | [5]; at 33.0 µM 99% | [5]; [18] 98% | [5]; at 50.0 µM 98% | [5]; at 100.0 µM 92%
